The source of these data is PubChem BioAssay (NCI).

Some test systems named below: T-47D breast; BT-549 breast; MDA-MB-435 melanoma; SW-620 colon; HCT-116 colon; HCC-2998 colon; KM12 colon; MCF7 breast.
Holding throughout (assay): NCI-60 one-dose screen, 48 h (100 = growth as untreated, 0 = no growth, -100 = all killed)
What all share (details): 10 µM unless noted

This is part of a sample that, as a whole, favours compounds with a hit. Of some 83,000 tested, about 20% had one in any assay.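 How to read the values: 0–100, growth inhibition (40 = 60% inhibited); 0, no net growth; -100 to 0, cell death (-40 = 40% of starting cells died; -100 = all dead).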 A number with no mark means an inactive call. Activity calls are given as the source filed them. How the source made its calls: active means growth percent below 10; inactive means the rest.

Take `NS(=O)(=O)c1ccc(CCN2C(=O)C3C(C2=O)C2(Cl)C(Cl)=C(Cl)C3(Cl)C2(Cl)Cl)cc1` (stereo not given): the growth is 94.4% with T-47D breast; 94.8% in the test on BT-549 breast; 108% in the test with MDA-MB-435 melanoma; 105% with SW-620 colon; 94% in the test with HCT-116 colon; 93.8% in the test with HCC-2998 colon. The growth in the test on KM12 colon is 105%.
For the compound `O=Cc1cc2ccccc2nc1Oc1ccc(C(F)(F)F)cc1`, the growth in the test with T-47D breast is 83.7%; in the test with BT-549 breast, 99.7%; in the test with MDA-MB-435 melanoma it was 103%; with SW-620 colon, 67%; in the test with MCF7 breast, 48.1%; in the test with HCT-116 colon, 102%. The growth with KM12 colon is 92.4%.
Regarding `COc1ccccc1/C(C)=N/NC(=O)CSc1nc2ccccc2c(=O)n1Cc1ccc(S(N)(=O)=O)cc1`, the growth with T-47D breast was 97.6%; in the test on BT-549 breast it was 99.3%; in the test with MDA-MB-435 melanoma, 103%; in the test with SW-620 colon, 100%; in the test on MCF7 breast it was 89.2%; in the test on HCT-116 colon, 95.9%. Further, the growth in the test with KM12 colon was 102%.
`COC(=O)C1=C(C(=O)ON)C2C=CC1(C(Cc1ccccc1)Nc1ccccc1)O2` (stereo not given): the growth in the test on T-47D breast was -51.1% (active); with BT-549 breast it was 106%; in the test with MDA-MB-435 melanoma, 94.5%; in the test with SW-620 colon, -60% (active); in the test with MCF7 breast, 83.3%; in the test with HCT-116 colon it was -73.8% (active). In addition, the growth in the test with KM12 colon is 103%.
As for `COc1cc2c(c(OC)c1OC)CCC(c1cccc(NC(=O)c3cccc(Br)c3)c1)O2` (stereo not given), the growth was 72.5% in the test on T-47D breast; 103% in the test with BT-549 breast; 87.4% with MDA-MB-435 melanoma; 93.2% in the test with SW-620 colon; 89% in the test with MCF7 breast; 72.2% in the test with HCT-116 colon. Moreover, the growth with KM12 colon is 95.2%.
For the compound `CCCC/C=N/NC(=S)NCc1ccccc1`, the growth was 88.3% in the test on T-47D breast; 102% with BT-549 breast; 98.4% with MDA-MB-435 melanoma; 96.1% in the test with SW-620 colon; 90.9% in the test with HCT-116 colon; 109% in the test with HCC-2998 colon. For the same compound, in the test with KM12 colon, the growth is 104%.
In the case of `O=C1Nc2ccccc2/C1=C\c1c(-c2ccccc2)nc2ccccn12`, the growth was 38.1% in the test on T-47D breast; 45.3% with BT-549 breast; -42% (active) with MDA-MB-435 melanoma; 21.2% in the test on SW-620 colon; 19.6% in the test on MCF7 breast; 20.6% with HCT-116 colon. For the same compound, in the test on KM12 colon, the growth is 23.3%.
For `N#C/C(=C\c1cccc(C#N)c1)c1ccccc1`, the growth was 78.7% in the test with T-47D breast; 102% in the test with BT-549 breast; 100% in the test on MDA-MB-435 melanoma; 105% in the test on SW-620 colon; 94.2% with HCT-116 colon; 93.1% with HCC-2998 colon. In addition, in the test on KM12 colon, the growth was 102%.
Consider `O=S(=O)(NCCNc1nccc(-c2c(-c3cccc(O)c3)nc3occn23)n1)c1ccc(C(F)(F)F)cc1`, for which the growth was 79.2% in the test on T-47D breast; 107% with BT-549 breast; 45% in the test with MDA-MB-435 melanoma; 126% in the test with SW-620 colon; 90.1% in the test with HCT-116 colon; 132% in the test with HCC-2998 colon. The growth with KM12 colon is 94.4%.
Regarding `CCOc1cccc(-c2nc(N)nc(Nc3ccccc3SSc3ccccc3Nc3nc(N)nc(-c4cccc(OCC)c4)n3)n2)c1`, the growth is 44.5% in the test on T-47D breast; 78.7% in the test on BT-549 breast; 88.8% with MDA-MB-435 melanoma; 76.4% in the test on SW-620 colon; 57.2% with HCT-116 colon; 97.8% with HCC-2998 colon. The growth with KM12 colon was 40.6%.
With `CC(C)(C)[Si](C)(C)OC1[C@@H](O[Si](C)(C)C(C)(C)C)[C@@H](CNC(=O)NC(=O)CCl)O[C@H]1n1cnc2c(NC(=O)Nc3ccccc3)ncnc21` (stereo not given in full), the growth is -45.7% (active) in the test with T-47D breast; -85.9% (active) in the test with BT-549 breast; -79.1% (active) with MDA-MB-435 melanoma; -49.7% (active) in the test on SW-620 colon; -71.8% (active) in the test with MCF7 breast; -99% (active) in the test with HCT-116 colon. Further, the growth with KM12 colon is -79.4% (active).
For `O=C(CCN1CCCC1)Nc1ccc2c(NCCCc3ccccc3)c3ccccc3nc2c1`, the growth with T-47D breast was 11.6%; in the test with BT-549 breast, 47.7%; in the test on MDA-MB-435 melanoma it was -87.8% (active); with SW-620 colon it was -63.3% (active); with MCF7 breast it was -44.3% (active); in the test with HCT-116 colon, -63.5% (active). Moreover, in the test on KM12 colon, the growth is -10% (active).
With `C#CCNC(=O)[C@]1(C)CC[C@]2(C)CC[C@@H]3C(=CC[C@H]4[C@@]3(C)CC[C@H]3C(C)(C)C(=O)CC[C@]43C)[C@@H]2C1`, the growth is 77.1% with T-47D breast; 101% with BT-549 breast; 97.3% in the test with MDA-MB-435 melanoma; 105% in the test on SW-620 colon; 83.3% in the test on MCF7 breast; 81% in the test on HCT-116 colon. Further, in the test with KM12 colon, the growth is 92.3%.
For the compound `CC(=O)c1cc2c(N)c(C(=O)Nc3cccc4ccncc34)sc2nc1C`, the growth in the test with T-47D breast is 97.1%; in the test on BT-549 breast, 102%; in the test on MDA-MB-435 melanoma, 6.83% (active); in the test on SW-620 colon, 101%; in the test on HCT-116 colon it was 102%; with HCC-2998 colon, 107%. For the same compound, the growth in the test with KM12 colon was 101%.
For the compound `C=C1C(=O)O[C@H]2[C@H]1CC/C(CNC(=O)C(C)c1ccc(CC(C)C)cc1)=C\CC[C@@]1(C)O[C@@H]21` (stereo not given in full), the growth with T-47D breast was -46.3% (active); with BT-549 breast, -39.5% (active); in the test on MDA-MB-435 melanoma, 0.546% (active); with SW-620 colon, -59% (active); in the test with MCF7 breast it was 4.24% (active); in the test with HCT-116 colon it was -87.8% (active). Further, in the test with KM12 colon, the growth was 57.8%.
Take `O=[N+]([O-])CC(c1ccccc1F)c1c[nH]c2ccccc12` (stereo not given): the growth in the test with T-47D breast was 59.4%; with BT-549 breast, 73.8%; in the test on MDA-MB-435 melanoma it was 3.66% (active); in the test with SW-620 colon it was 39%; in the test on MCF7 breast it was 54.3%; in the test with HCT-116 colon, 65.2%. The growth in the test on KM12 colon was 59.5%.
As to `CCOC(=O)CC1CSC(N/N=C/c2ccc(-n3cccn3)cc2)=N1` (stereo not given), the growth was 106% with T-47D breast; 116% in the test on BT-549 breast; 110% with MDA-MB-435 melanoma; 106% with SW-620 colon; 98.1% in the test with MCF7 breast; 98.7% in the test on HCT-116 colon. Further, the growth with KM12 colon was 103%.
As for `COc1ccc(C(=O)NNc2nc(Cl)nc(N3CCN(C(c4ccccc4)c4ccccc4)CC3)n2)cc1`, the growth with T-47D breast is 85.5%; in the test on BT-549 breast, 52.2%; with MDA-MB-435 melanoma, 90.6%; in the test with SW-620 colon, 9.22% (active); with MCF7 breast it was 89.3%; in the test with HCT-116 colon, 9% (active). In addition, the growth with KM12 colon is 92.4%.
Take `COc1cc(OC)cc(C(=O)C[n+]2cccc3cc[nH]c32)c1`: the growth was 100% in the test with T-47D breast; 102% with BT-549 breast; 99% in the test with MDA-MB-435 melanoma; 99.8% with SW-620 colon; 94.2% in the test on MCF7 breast; 97.6% in the test with HCT-116 colon. The growth in the test with KM12 colon is 101%.
In the case of `COc1cc2nc(-c3ccc(Cl)cc3)cc(OCCCN3CCOCC3)c2cc1OC`, the growth with T-47D breast is 28.2%; in the test on BT-549 breast, 44.9%; with MDA-MB-435 melanoma it was 10.2%; in the test on SW-620 colon, 65%; with HCT-116 colon it was 21.1%; in the test on HCC-2998 colon, 66.8%. Also, the growth in the test on KM12 colon was 29.7%.
Turning to `COc1ccc(C(=O)CSc2nc(-c3cc(OC)ccc3OC)cc(-c3ccc(Cl)cc3)c2C#N)cc1`, the growth is 32.3% in the test with T-47D breast; 10.8% with BT-549 breast; 26% with MDA-MB-435 melanoma; 50.7% with SW-620 colon; 30.2% in the test with HCT-116 colon; 78.3% in the test with HCC-2998 colon. The growth in the test on KM12 colon was 48.3%.
`Cn1cc(-c2csc(-c3c[nH]c4ccccc34)n2)c2ccnc(Cl)c21`: the growth in the test on T-47D breast is 18.4%; in the test on BT-549 breast it was 93.8%; with MDA-MB-435 melanoma, 75.7%; in the test on SW-620 colon it was 41.7%; in the test with HCT-116 colon, 59.4%; in the test with HCC-2998 colon it was 92.4%. The growth with KM12 colon was 58.9%.
As for `[O-][n+]1c(Cl)cc(Cl)c2ccccc21`, the growth was 97.7% with T-47D breast; 101% in the test on MDA-MB-435 melanoma; 107% in the test on SW-620 colon; 97.4% in the test with MCF7 breast; 103% in the test on HCT-116 colon; 104% in the test on HCC-2998 colon. In addition, the growth in the test with KM12 colon is 95.1%.
Regarding `COc1cc2oc(-c3cccc(C(=O)Nc4ccc(Cl)cc4)c3)cc(=O)c2c(O)c1OC`, the growth is 47.2% in the test on T-47D breast; 60.1% in the test on BT-549 breast; 61% in the test on MDA-MB-435 melanoma; 73.6% in the test with SW-620 colon; 39.9% with HCT-116 colon; 96.5% in the test on HCC-2998 colon. Moreover, in the test on KM12 colon, the growth is 62%.
Regarding `CC(=O)Nc1ccc(-c2ccc3c(c2)NC(=O)/C3=C\c2ccc[nH]2)cc1`, the growth is 37.5% in the test on T-47D breast; 83.5% in the test on BT-549 breast; 90.6% with MDA-MB-435 melanoma; 96.4% with SW-620 colon; 104% in the test on HCT-116 colon; 104% in the test on HCC-2998 colon. Moreover, in the test with KM12 colon, the growth is 45.4%.
`CCCCCN1C=C/C(=C\C(=O)N(C)c2ccc(OC(F)(F)F)cc2)c2ccccc21`: the growth is 88.3% in the test on T-47D breast; 109% with BT-549 breast; 105% with MDA-MB-435 melanoma; 98.1% with SW-620 colon; 74.3% with HCT-116 colon; 106% in the test with HCC-2998 colon. The growth in the test on KM12 colon is 102%.
Take `CN(C)CCC(=O)c1ccc([N+](=O)[O-])cc1`: the growth was 89.4% in the test on T-47D breast; 104% in the test with MDA-MB-435 melanoma; 106% in the test with SW-620 colon; 89.4% in the test on MCF7 breast; 103% in the test with HCT-116 colon; 106% in the test with HCC-2998 colon. Further, the growth with KM12 colon was 113%.
In the case of `COc1cccc(-c2nc3occn3c2-c2ccnc(NCCNS(=O)(=O)c3cccc4ccccc34)n2)c1`, the growth with T-47D breast was 87.3%; in the test with BT-549 breast it was 105%; in the test on MDA-MB-435 melanoma it was 102%; in the test with SW-620 colon, 113%; in the test with HCT-116 colon it was 99.9%; in the test on KM12 colon, 93.8%.
